High-throughput results deposited in PubChem by National Center for Advancing Translational Sciences (NCATS).
KDM5B inh – inhibitors of human KDM5B histone demethylase; KDM5B demethylase, FDH-coupled NADH fluorescence (FDH is formaldehyde dehydrogenase); Potency, µM (top dose mostly 57.7 µM), actives largely listed as inhibitors; actives 2.6% (n = 220,000); active = well fitted inhibition curve with a large enough effect; note: 0% is about no effect; nearly all actives have a fitted effect of over 70% in size
Target sequence (Q9UGL1 whole entry, looked up): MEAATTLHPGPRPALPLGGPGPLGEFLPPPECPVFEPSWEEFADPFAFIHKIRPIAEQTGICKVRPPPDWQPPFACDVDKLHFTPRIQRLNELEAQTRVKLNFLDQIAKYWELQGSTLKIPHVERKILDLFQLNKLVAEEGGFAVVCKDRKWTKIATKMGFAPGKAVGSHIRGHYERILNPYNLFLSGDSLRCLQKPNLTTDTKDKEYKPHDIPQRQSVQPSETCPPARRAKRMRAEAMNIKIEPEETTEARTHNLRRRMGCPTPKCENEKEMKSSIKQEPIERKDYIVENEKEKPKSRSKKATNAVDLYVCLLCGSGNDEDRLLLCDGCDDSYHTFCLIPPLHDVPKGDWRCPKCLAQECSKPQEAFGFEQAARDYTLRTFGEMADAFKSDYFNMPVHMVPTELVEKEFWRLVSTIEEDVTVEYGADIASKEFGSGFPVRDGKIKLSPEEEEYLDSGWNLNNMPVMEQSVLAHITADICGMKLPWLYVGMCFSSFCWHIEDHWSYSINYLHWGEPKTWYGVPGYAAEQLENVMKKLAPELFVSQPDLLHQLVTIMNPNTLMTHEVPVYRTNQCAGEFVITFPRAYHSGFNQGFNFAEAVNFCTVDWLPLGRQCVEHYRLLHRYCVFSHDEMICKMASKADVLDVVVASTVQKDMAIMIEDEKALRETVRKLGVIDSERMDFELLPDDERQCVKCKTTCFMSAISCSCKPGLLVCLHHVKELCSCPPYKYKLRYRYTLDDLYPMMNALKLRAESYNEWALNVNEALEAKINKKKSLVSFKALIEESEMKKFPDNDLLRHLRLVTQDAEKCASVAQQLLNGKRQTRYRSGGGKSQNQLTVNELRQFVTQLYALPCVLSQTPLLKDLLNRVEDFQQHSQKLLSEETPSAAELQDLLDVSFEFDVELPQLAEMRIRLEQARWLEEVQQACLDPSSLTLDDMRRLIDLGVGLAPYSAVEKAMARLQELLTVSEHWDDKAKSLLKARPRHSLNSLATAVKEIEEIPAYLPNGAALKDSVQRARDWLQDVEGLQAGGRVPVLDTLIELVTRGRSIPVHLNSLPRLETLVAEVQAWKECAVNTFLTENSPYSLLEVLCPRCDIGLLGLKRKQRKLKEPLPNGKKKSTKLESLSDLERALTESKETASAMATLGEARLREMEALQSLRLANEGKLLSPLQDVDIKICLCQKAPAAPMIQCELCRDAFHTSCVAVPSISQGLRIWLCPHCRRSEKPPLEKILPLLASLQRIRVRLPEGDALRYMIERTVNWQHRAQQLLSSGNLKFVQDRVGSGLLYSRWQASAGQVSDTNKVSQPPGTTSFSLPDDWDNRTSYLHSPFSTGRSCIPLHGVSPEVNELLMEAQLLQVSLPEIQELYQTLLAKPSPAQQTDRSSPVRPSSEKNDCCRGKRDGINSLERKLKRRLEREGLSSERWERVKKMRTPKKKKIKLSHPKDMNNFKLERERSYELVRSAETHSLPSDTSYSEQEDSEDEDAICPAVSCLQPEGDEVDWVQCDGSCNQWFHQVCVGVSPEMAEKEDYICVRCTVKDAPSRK
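Coupled FDH/NAD⁺ fluorescence readout. KDM5BΔAP 200 nM final; compound titration, 10 min RT preincubation; substrate mix 12.5 µM H3K4me3, 25 µM 2-OG, 50 µM Fe(II), 100 µM ascorbate, 0.25 mM NAD⁺, 0.25 U/mL FDH; ΔRFU over 30 min.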
An asterisk follows results filed as active; i = inactive. The entries come from a sample that favours hits as a whole. Potency is the fitted concentration of half-maximal effect.

SMILES | KDM5B inh
Cc1cc2ccccc2n1CC(=O)N1CCC(C(N)=O)CC1 | i
COc1cc(NC(=O)c2ccc3c(c2)NC(=O)CS3)cc(OC)c1OC | i
COc1ccccc1C1=NOC(C(=O)Nc2ccc(OC(F)(F)F)cc2)C1 (stereo unspecified) | i
N#Cc1cccc(CN2CCOC[C@H]2c2ncc(-c3ccccc3)[nH]2)c1 | i
Cc1cc2n(n1)CCC(=O)N2C(C)C(=O)NCc1ccc(F)cc1 (stereo unspecified) | i
COc1cc(Nc2nc3ccccc3nc2NS(=O)(=O)c2cc(C)ccc2C)cc(OC)c1 | i
COc1cccc([C@H]2CN(C(=O)CCn3ccc(=O)[nH]c3=O)C[C@@H]2N)c1 | i
O=C1Nc2ccc(/C=C/c3ccccc3)cc2C(=O)N2C[C@H](O)C[C@@H]12 | 28.2µM*
O=C(OCc1ncc(-c2ccc(Cl)cc2)o1)c1ccc(F)cc1 | i
Cc1cnc(-c2ccncc2)n1CCNC(=O)NCc1ccc(F)cc1 | i
COc1ccccc1N1CCN(C(=O)CCc2conc2-c2cccc(F)c2)CC1 | i
COc1ccccc1CNC(=O)[C@@H]1Cc2cn(C)c3cccc(c23)[C@H](CC(C)C)N1 | 35.5µM*
CCCCNC(=S)Nc1cccc(Cl)c1 | i
O=C(CCc1cc(Cl)no1)NCCc1noc(-c2ccccc2)n1 | i
COc1ccc(-c2noc([C@@H]3CCCN3C(=O)c3cc(OC)c(OC)c(OC)c3)n2)cc1OC | i
O=C(/C=C/Nc1cc(C(F)(F)F)cc(C(F)(F)F)c1)c1ccc(Cl)cc1Cl | i
c1cncc(Cc2noc(C3CN(Cc4ccsc4)C3)n2)c1 | i
O=C(NCc1cccc(F)c1)c1nc2c(o1)CCN(CCCc1ccccc1)CC2 | i
CC(C)(C)c1ccc2cc(C(=O)NC3CC3)[nH]c2c1 | i
CC(C)NC(=O)C1CCc2nnc(CNC(=O)C3CC3)n21 (stereo unspecified) | i
Cc1cnc(C(=O)OCc2cc(=O)oc3cc(C)c(C(C)C)cc23)cn1 | i
C=CCN(Cc1nc(-c2ccccc2)no1)Cc1nccn1C | i
C=CCNC(=O)COC(=O)c1c(C)c(-c2ccccc2)nc2ccccc12 | i
CC1(c2noc(-c3ccccn3)n2)CCN(C(=O)CCc2nc3ccc(Cl)cc3[nH]2)CC1 | i
COc1ccc2[nH]cc(CCNC(=O)c3cccc(F)c3F)c2c1 | i
SMILES | KDM5B inh
CC(=O)c1csc(NC(=O)Cc2ccc(OCc3c(C)noc3C)cc2)n1 | i
CCOc1ccc(C(=O)NC2CCN(c3cc(-c4ccc(OC)cc4)[nH]n3)C2)cc1OCC (stereo unspecified) | i
Cc1cccc(Cn2nc(C)c(NC(=O)c3cc(-c4ccccc4)on3)c2C)c1 | i
O=C(CCCc1c[nH]c2ccccc12)NCc1ccc(Cl)cc1 | i
COc1cccc(-c2noc(-c3ccc(CSCc4ccccc4F)o3)n2)c1OC | i
COc1ccc(NC(=O)C2CCCN(c3ccc4nncn4n3)C2)cc1Cl (stereo unspecified) | i
O=S(=O)(NCc1ccccc1Cn1cccn1)c1ccc(Cl)c(C(F)(F)F)c1 | i
CN1CCN(c2cc(=O)c3ccnc(-c4ccc(CO)cc4)c3o2)CC1 | 35.5µM*
CCn1cc(-c2ccc(Cl)cc2)cc1C(=O)NCCOC | i
CCN(CC)CC(C)OC(=O)c1cccc(F)c1 (stereo unspecified) | i
COc1ccc(-c2nc(C(=O)N3CCOCC3)n3ccccc23)cc1 | 39.8µM*
CCc1ccc(C(=O)Nc2cccc(Cl)c2)cc1S(=O)(=O)N1CCOCC1 | i
C=CCn1cc(CN2CCC(Oc3ccc4ccccc4c3)(C(=O)O)CC2)cn1 | i
CCNC(=O)NC(=O)CSc1ccc2ccccc2n1 | i
C=CCOc1ccc(Cl)cc1CNCc1ccccc1 | i
CC(C)(C)NC(=O)N1CCCN(c2ccc(C(F)(F)F)cn2)CC1 | i
COCc1ccc2c(c1)c(OC(C)(C)C(=O)NC1CCN(C)CC1)nn2CCC(C)C | 35.5µM*
COc1ccc(NC(=O)/C(C#N)=C/c2c[nH]c3ccccc23)c(OC)c1 | i
CC(NC(=O)c1ccc2nccn2c1)c1ccc(F)cc1 (stereo unspecified) | 35.5µM*
O=C(NCCc1ccccn1)c1nc(-c2ccccc2)cc2[nH]ccc12 | i
Cc1cc(C)c(CNC(=O)c2nc(-c3cccc(F)c3)cc3c2ccn3C(C)C)c(=O)[nH]1 | i
O=C(Cc1ccc(-c2ccccc2)cc1)NCCc1ccccn1 | i
Cc1cc(C[C@@H]2COC[C@@H]2NC(=O)Cc2c(C)[nH]c3ccccc23)on1 | i
Cc1oc(C(O)c2cncnc2)nc1C(=O)Nc1cccc([S+](C)(=O)[O-])c1 (stereo unspecified) | i
COCCNC(=O)c1nc(-c2cccc(C(F)(F)F)c2)c2ccccn12 | 15.8µM*
SMILES | KDM5B inh
NCCCN1C(=O)CC[C@H]2CN(C(=O)c3cnn4ccccc34)CC[C@H]21 | 22.4µM*
c1ccc2sc(C3CCN(Cc4nc(C5CC5)no4)CC3)nc2c1 | i
CC(Sc1ccccn1)C(=O)NC(C)c1ccc(F)cc1 (stereo unspecified) | i
CCn1c(C2CCN(C(=O)c3cc(F)cc(F)c3)CC2)nn(C)c1=O | i
CC(C)Cn1nc(C(=O)Nc2nc3c(s2)CN(C)CC3)c2ccccc2c1=O | i
Cc1ccc(C)c(C(=O)NCC(C)C)c1 | i
CCCN(CCC)C(=O)Cn1nc2cc(C)nc(N3CCc4ccccc4C3)n2c1=O | i
COc1ccc(OC)c(-c2nc3ccc(-c4ccc(OC)c(OC)c4OC)cc3o2)c1 | i
CN1CCCC2(C1)CN(C)c1ccc(C(=O)Nc3ccc(F)cc3)cc12 (stereo unspecified) | 35.5µM*
N#Cc1ccc(CN2CCCCCCNC(=O)[C@@H]3C[C@@H](C(=O)NCCc4cnc[nH]4)C[C@@H]32)cc1 | 20µM*
COc1ccc(Br)cc1C(=O)NCC1(c2ccccc2)CCOCC1 | i
COc1cc(-c2onc(C)c2C(=O)NCCCCc2ccccc2)cc(OC)c1OC | 25.1µM*
Cc1cc(C)c(NC(=O)CSc2ncnc3ccccc23)c(C)c1 | i
Cc1ccc2nc(NC(=O)CCn3c(=O)oc4ccccc43)sc2c1 | i
Cc1cccc(CC(=O)N[C@@H]2CN(c3ccncn3)C[C@H]2CO)c1 | i
O=C(Nc1cccc(Cl)c1)N1CCN(Cc2nc3cc(C(=O)N4CCCCC4)ccc3o2)CC1 | i
CN(C)C[C@@H]1CN(c2ncccn2)C[C@H]1NC(=O)CCn1cccn1 | 28.2µM*
